Outcome and AC50 data for 17 compounds are collected here from PubChem BioAssay (EPA / NIEHS).

Values joined by “and” are separate entries in the source; they are usually repeats but may differ in a detail not shown here. Equal entries are not always repeated. A structure can be active in one record and inactive in another. Active and inactive are the calls of the source. The calls were made as follows: active = hit-call score of the fitted dose curve at least 0.9, where 1 is the maximum; inactive = score below 0.9.

A short description of experiment [1]: ATG_PBREM_CIS: Attagene CIS-FACTORIAL HepG2 Assay for human Phenobarbital-responsive Enhancer Module (PBREM) (AID 2282955). As to conditions: HepG2 PBREM cis-reporter, Attagene multiplexed transcription; actives raise or lower the signal. The method, boiled down:
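After a 24 h incubation with test chemical, transfected HepG2 cells yield total RNA; reporter-specific RT-PCR products are fluorescently labelled, HpaI-digested and resolved by capillary electrophoresis against ROX size standards.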

In experiment [2] the target is Paired box protein Pax-6 (Homo sapiens) (UniProt P26367). Kind of experiment: ATG_Pax6_CIS: Attagene CIS-FACTORIAL HepG2 Assay for human Paired Box 6 (PAX6) (AID 2282956). The settings on record: HepG2 CIS-FACTORIAL PAX6 reporter transcription, RNA readout; actives raise or lower the signal. An outline of the steps: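 Readout: reporter transcript fluorescence after RT-PCR and capillary electrophoresis. Cells: HepG2, transiently transfected with cis-regulated MRTUs. Exposure 24 h. Gain or loss of signal fitted bidirectionally relative to DMSO.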
Sequence of Paired box protein Pax-6 (Homo sapiens) (P26367 whole entry, looked up): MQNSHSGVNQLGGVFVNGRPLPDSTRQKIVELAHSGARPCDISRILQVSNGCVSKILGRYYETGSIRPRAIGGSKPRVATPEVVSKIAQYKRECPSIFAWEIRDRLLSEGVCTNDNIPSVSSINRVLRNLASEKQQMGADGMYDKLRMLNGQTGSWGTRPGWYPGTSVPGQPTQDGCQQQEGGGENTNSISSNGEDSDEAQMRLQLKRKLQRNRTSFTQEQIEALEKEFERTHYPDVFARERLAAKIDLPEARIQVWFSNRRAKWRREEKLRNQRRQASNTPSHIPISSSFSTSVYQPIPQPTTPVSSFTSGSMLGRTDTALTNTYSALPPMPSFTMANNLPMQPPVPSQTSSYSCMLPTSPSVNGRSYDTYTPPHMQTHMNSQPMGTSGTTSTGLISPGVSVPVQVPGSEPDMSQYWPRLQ

Experiment [3] can be described thus: ATG_PXRE_CIS: Attagene CIS-FACTORIAL HepG2 Assay for human Pregnane X Receptor Element (PXRE) (AID 2282957). The settings on record: HepG2 Attagene CIS-FACTORIAL PXRE reporter, mRNA; actives raise or lower the signal. An outline of the steps: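 Reporter transcripts under endogenous PXR-responsive cis-regulation quantified from total RNA of transfected HepG2 cells 24 h post-dosing, via RT-PCR with fluorescent primer extension and capillary electrophoresis. Gain or loss of signal fitted against DMSO baseline.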

The nature of experiment [4]: ATG_PPRE_CIS: Attagene CIS-FACTORIAL HepG2 Assay for human Peroxisome Proliferator-activated Response Element (PPRE) (AID 2282958). The settings on record: HepG2 PPRE cis-element reporter, Attagene transcription factor profiling; actives raise or lower the signal. An outline of the steps: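 Multiplexed reporter transcription units under cis-regulatory promoters were transfected into HepG2 cells to capture endogenous factor activity. A 24 h incubation preceded RNA isolation and fluorescent RT-PCR fragment analysis.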

A short description of experiment [5]: ATG_RORE_CIS: Attagene CIS-FACTORIAL HepG2 Assay for human RAR-related Orphan Receptor Element (RORE) (AID 2282959). As to conditions: HepG2 Attagene cis-factorial RORE reporter, mRNA; actives raise or lower the signal. The method, boiled down:
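Fluorescence intensity of reporter-specific cDNA fragments, separated by capillary electrophoresis, gives the signal. Source: HepG2 liver cells transiently transfected with cis-element reporters and exposed 24 h; DMSO-normalized bidirectional fit.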

A short description of experiment [6]: ATG_Sox_CIS: Attagene CIS-FACTORIAL HepG2 Assay for human SRY-box transcription factor (SOX) (AID 2282960). The settings on record: HepG2 Attagene cis-factorial SOX reporter, mRNA; actives raise or lower the signal. The method, boiled down:
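After 24 h of chemical treatment, transfected HepG2 reporter cells are lysed for total RNA. Transcript levels come from RT-PCR with labelled primer extension and capillary electrophoresis, analysed bidirectionally versus DMSO.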

Experiment [7] addresses Transcription factor Sp1 (Homo sapiens) (UniProt P08047). The experiment in a line: ATG_Sp1_CIS: Attagene CIS-FACTORIAL HepG2 Assay for human Specificity Protein 1 (Sp1) (AID 2282961). As to conditions: HepG2 Sp1 cis-reporter transcription, actives raise or lower the signal. An outline of the steps:
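Sp1-driven reporter mRNA, read as capillary electrophoresis fluorescence after RT-PCR, in transiently transfected HepG2 cells dosed for 24 h; signal change in either direction relative to DMSO.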

The nature of experiment [8]: ATG_SREBP_CIS: Attagene CIS-FACTORIAL HepG2 Assay for human Sterol Regulatory Element Binding (SREBP) (AID 2282962). As to conditions: HepG2 Attagene cis-factorial SREBP reporter, mRNA; actives raise or lower the signal. The method, boiled down:
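Readout: fluorescent reporter-transcript peaks resolved by capillary electrophoresis after RT-PCR. Cells were human HepG2 carrying transfected cis-promoter reporter constructs, dosed for 24 h. Gain or loss of signal was fitted against DMSO controls.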

Experiment [9] has as its target Signal transducer and activator of transcription 3 (Homo sapiens) (UniProt P40763). Kind of experiment: ATG_STAT3_CIS: Attagene CIS-FACTORIAL HepG2 Assay for human Signal Transducer and Activator of Transcription 3 (STAT3) (AID 2282963). As to conditions: HepG2, Attagene cis-factorial STAT3 reporter transcription; actives raise or lower the signal. An outline of the steps: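 HepG2, MRTU-transfected, 24 h dosing. RNA → RT → PCR → FAM label → HpaI → CE. Bidirectional fit vs DMSO.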

Experiment [10] in a line: ATG_TA_CIS: Attagene CIS-FACTORIAL HepG2 Assay for human TA Basal Promoter (AID 2282964). The settings on record: HepG2 Attagene CIS-factorial TA basal promoter reporter; actives raise or lower the signal. An outline of the steps: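 Background-control readout: TA basal promoter reporter mRNA, fitted in both directions relative to DMSO. Measured by RT-PCR and capillary electrophoresis 24 hours after treating HepG2 human liver cells transiently carrying multiplexed cis-regulated reporter constructs.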

Sequence of Transcription factor Sp1 (Homo sapiens) (P08047 whole entry, looked up): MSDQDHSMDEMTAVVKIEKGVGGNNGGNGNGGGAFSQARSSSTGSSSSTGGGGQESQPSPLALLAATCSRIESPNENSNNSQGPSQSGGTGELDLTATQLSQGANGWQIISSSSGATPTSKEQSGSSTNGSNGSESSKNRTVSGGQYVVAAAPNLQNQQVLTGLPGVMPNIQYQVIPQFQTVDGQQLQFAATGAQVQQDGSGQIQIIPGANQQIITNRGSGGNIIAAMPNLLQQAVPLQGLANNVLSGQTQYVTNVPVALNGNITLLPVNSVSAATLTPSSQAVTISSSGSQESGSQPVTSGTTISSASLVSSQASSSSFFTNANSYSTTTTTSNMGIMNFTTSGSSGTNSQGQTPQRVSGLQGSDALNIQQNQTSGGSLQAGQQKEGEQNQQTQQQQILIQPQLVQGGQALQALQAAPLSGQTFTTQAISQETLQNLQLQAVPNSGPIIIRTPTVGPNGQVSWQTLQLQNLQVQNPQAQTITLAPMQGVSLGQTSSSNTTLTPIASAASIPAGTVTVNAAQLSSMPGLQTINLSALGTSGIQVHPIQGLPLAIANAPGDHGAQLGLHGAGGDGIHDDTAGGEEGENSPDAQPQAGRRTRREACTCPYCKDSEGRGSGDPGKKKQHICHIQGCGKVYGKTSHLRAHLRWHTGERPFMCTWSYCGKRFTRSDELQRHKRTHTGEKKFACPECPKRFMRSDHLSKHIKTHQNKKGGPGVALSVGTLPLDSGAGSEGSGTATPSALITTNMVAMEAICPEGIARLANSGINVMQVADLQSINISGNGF
Sequence of Signal transducer and activator of transcription 3 (Homo sapiens) (P40763 whole entry, looked up): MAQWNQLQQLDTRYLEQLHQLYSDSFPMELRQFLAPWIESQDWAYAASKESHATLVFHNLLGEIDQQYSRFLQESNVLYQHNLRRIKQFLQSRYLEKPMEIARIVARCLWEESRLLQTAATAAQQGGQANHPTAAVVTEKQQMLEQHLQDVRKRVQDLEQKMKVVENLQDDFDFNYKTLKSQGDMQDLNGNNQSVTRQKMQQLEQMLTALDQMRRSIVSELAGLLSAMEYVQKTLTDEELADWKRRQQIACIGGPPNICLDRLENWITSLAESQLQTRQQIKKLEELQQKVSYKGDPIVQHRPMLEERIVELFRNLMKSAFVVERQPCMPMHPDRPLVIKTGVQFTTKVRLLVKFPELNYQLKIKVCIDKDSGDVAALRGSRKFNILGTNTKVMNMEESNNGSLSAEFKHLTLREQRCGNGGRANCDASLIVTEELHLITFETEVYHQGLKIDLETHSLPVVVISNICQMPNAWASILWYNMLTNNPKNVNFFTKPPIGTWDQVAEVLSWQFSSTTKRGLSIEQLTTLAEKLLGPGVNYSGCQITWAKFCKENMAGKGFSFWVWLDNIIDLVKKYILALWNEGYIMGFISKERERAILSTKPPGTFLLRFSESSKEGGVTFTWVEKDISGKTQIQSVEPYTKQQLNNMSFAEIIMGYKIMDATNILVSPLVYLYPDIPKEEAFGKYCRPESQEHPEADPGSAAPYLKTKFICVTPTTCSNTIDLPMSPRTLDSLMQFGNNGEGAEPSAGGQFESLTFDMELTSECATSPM

For orientation: AC50 means the concentration giving half of the maximal activity seen. For the compound `CCCCCCCCCCCCN1CCCC1=O`, the result in experiment [1], in [2], in experiment [4], in experiment [5], in experiment [6] and in experiment [7] was inactive. Further, the compound was called inactive in experiment [8], in [9] and in [10]. Further, in experiment [3], the AC50 was 4.43 µM (active).

Turning to `CCCOC(=O)c1ccc(O)cc1`, the result in [1], in experiment [2], in experiment [4], in experiment [5], in experiment [6] and in experiment [7] was inactive. Moreover, the compound was classed as inactive in experiment [8], in [9] and in experiment [10]. In addition, the AC50 is 142 µM (active) in experiment [2]; 34.2 µM (active) and 60 µM (active) in experiment [3]; 77.5 µM (active) in experiment [4]; 128 µM (active) in experiment [5]; 26.4 µM (active) in experiment [8]; 162 µM (active) in experiment [10].

Consider `CC(=O)NC1(c2cccc(F)c2)CCN(CC[C@@]2(c3ccc(Cl)c(Cl)c3)CN(c3ccccc3)C(=O)CO2)CC1`, for which the AC50 was 56.2 µM (active) in experiment [1]; 26 µM (active) in experiment [2]; 1.42 µM (active) in [3]; 55.6 µM (active) in [4]; 50.2 µM (active) in experiment [5]; 55.9 µM (active) in experiment [6]. Also, the AC50 is 44.4 µM (active) in experiment [7], 8.79 µM (active) in experiment [8] and 16.8 µM (active) in [10]. Further, the call in experiment [9] was inactive.

With `Cc1ccc(S(=O)(=O)O)c(C)c1`, the result in [1], in experiment [2], in experiment [3], in [4], in [6] and in experiment [7] was inactive. Moreover, the result in [8], in [9] and in experiment [10] was inactive. The half-maximal activity concentration (AC50) in [3] is 27.3 µM (active).

Consider `FC(F)(I)C(F)(F)C(F)(F)C(F)(F)C(F)(F)C(F)(F)I`, for which the outcome in [1], in experiment [3], in [4], in [5], in experiment [6] and in [7] was inactive. Also, the outcome in [8] and in experiment [9] was inactive. For the same compound, the AC50 in experiment [2] and in experiment [10] was 16 µM (active) in each case.

As to `CC#C[C@]1(O)CC[C@H]2[C@@H]3CCC4=CC(=O)CCC4=C3[C@@H](c3ccc(N(C)C)cc3)C[C@@]21C`, the concentration at half-maximal activity (AC50) in experiment [1] was 11.5 µM (active) and 4.77 µM (active) and 13 µM (active); in [2], 11.6 µM (active) [middle of 4 runs]; in [3] it was 1.03 µM (active) [middle of 4 runs]; in experiment [5], 6.68 µM (active) [middle of 4 runs]; in experiment [7], 122 µM (active) and 27.5 µM (active); in experiment [8], 23.9 µM (active) and 91.2 µM (active) and 31.7 µM (active). Moreover, the AC50 in experiment [10] was 9.11 µM (active) and 8.72 µM (active) and 27.2 µM (active). The result in experiment [1], in experiment [6], in [7], in experiment [8], in experiment [9] and in experiment [10] was inactive.

With `O=C1OC2(c3ccccc31)c1cc(Br)c(O)c(Br)c1Oc1c2cc(Br)c(O)c1Br`, the AC50 in experiment [1] was 52.2 µM (active); in experiment [3], 25.8 µM (active) and 5.86 µM (active); in experiment [5], 74.9 µM (active) and 46.2 µM (active). The outcome in experiment [1], in experiment [2], in experiment [4], in [6], in [7] and in [8] was inactive. Moreover, the outcome in [9] and in experiment [10] was inactive.

With `ClC1=C(Cl)C(Cl)(Cl)C(Cl)=C1Cl`, the AC50 in [1] was 13.5 µM (active); in [2], 18.4 µM (active) and 6.7 µM (active); in experiment [3], 16.2 µM (active) and 6.82 µM (active); in experiment [7], 15.7 µM (active) and 7.29 µM (active); in experiment [8] it was 11.1 µM (active); in experiment [9], 21.7 µM (active). Also, the outcome in experiment [1], in experiment [4], in [5], in experiment [6], in [8] and in experiment [9] was inactive. Besides, the call in [10] was inactive.

On to `NCC(F)(F)C(F)(F)C(F)(F)C(F)(F)C(F)(F)C(F)(F)C(F)(F)F`, for which the result in [1], in [2], in [3], in experiment [4], in experiment [5] and in [6] was inactive. Further, the outcome in experiment [7], in [8], in experiment [9] and in experiment [10] was inactive.

For the compound `COCC(C)OCC(C)O` (centres undefined), the outcome in experiment [1], in [2], in experiment [3], in experiment [4], in experiment [5] and in experiment [6] was inactive. Also, the call in experiment [7], in experiment [8], in [9] and in experiment [10] was inactive.

As for `O=C(O)c1ccccc1C(c1ccc(O)cc1)c1ccc(O)cc1`, the result in [1], in experiment [2], in experiment [4], in experiment [5], in experiment [6] and in experiment [7] was inactive. In addition, the compound was classed as inactive in [8], in [9] and in experiment [10]. For the same compound, the concentration at half-maximal activity (AC50) in experiment [3] is 44.9 µM (active) [middle of 4 runs].

For the compound `CCCCCCC(=O)O`, the outcome in experiment [1], in experiment [2], in [3], in experiment [5], in experiment [6] and in [7] was inactive. Further, the compound was called inactive in experiment [8], in experiment [9] and in [10]. Besides, the AC50 in experiment [3] is 53.4 µM (active).

Take `C#C[C@]1(O)CC[C@H]2[C@@H]3CCC4=CC(=O)CC[C@@H]4[C@H]3CC[C@@]21C`: the result in experiment [1], in [2], in experiment [4], in experiment [5], in experiment [6] and in experiment [7] was inactive. Further, the compound was classed as inactive in experiment [8], in experiment [9] and in experiment [10]. Besides, the AC50 in [3] is 26.9 µM (active) [middle of 4 runs].

`CCCCOCCO`: the result in [1], in [2], in [3], in experiment [4], in [5] and in [6] was inactive. Moreover, the call in experiment [7], in experiment [8], in experiment [9] and in experiment [10] was inactive.

Consider `OC1CCCCC1`, for which the outcome in experiment [1], in experiment [2], in experiment [3], in [4], in experiment [5] and in experiment [6] was inactive. Moreover, the call in experiment [7], in [8], in experiment [9] and in [10] was inactive.

In the case of `CCCCCCCCCCCCCC[N+](C)(C)C`, the result in experiment [1], in [2], in experiment [3], in experiment [4], in experiment [5] and in [6] was inactive. For the same compound, the outcome in experiment [7], in [9] and in experiment [10] was inactive. Also, the AC50 in experiment [8] is 6.57 µM (active) and 2.76 µM (active); in [9] it was 18.1 µM (active).

As to `c1ccc2cc3c(ccc4ccccc43)cc2c1`, the result in experiment [1], in experiment [2], in experiment [3], in experiment [5], in [6] and in experiment [7] was inactive. For the same compound, the compound was called inactive in [8], in experiment [9] and in [10]. Further, the AC50 in [3] is 8.53 µM (active) and 20.8 µM (active); in experiment [5], 1.44 µM (active).
